Screening results as filed in PubChem.
An excerpt weighted towards active compounds, which were near 8% of everything screened.
SW480 rereplic: DNA re-replication induction in SW480 cells; 340,000 compounds, 1.8% hits; Potency, µM (doses to about 46.1 µM), inactives show at the highest dose re-replication activation, usual class: activators; SW480 DNA re-replication, Hoechst DNA content imaging, 48 h; further: % of control where 0% means no effect; nearly all actives have a fitted effect of over 55% in size
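Treated cells incubate 48 hr (37 C, 5% CO2), are stained 40 min with Hoechst, and nuclear fluorescence is enumerated; a rise in nuclei with high DNA signal marks re-replication.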
KB-V1 MDR tox: kills drug-selected multidrug resistant KB-V1 cells | 400,000 compounds, 3.4% hits | Potency, µM (series often up to 46.1 µM), usual class: cytotoxic | KB-V1 MDR cells viability, CellTiter-Glo, 72 h; further: on the % scale 0 is the no-effect control and ±100 the full control effect; nearly all actives have a fitted effect of over 60% in size
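KB-V1 cells (P-gp-expressing MDR subline of KB-3-1) in phenol-red-free DMEM with 10% FBS were exposed to library compounds over a concentration series for 72 h at 37 degrees C. Viability read by CellTiter-Glo luminescence; concentration-effect curves fitted after normalization.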
KB-3-1 tox: KB-3-1 parental cell cytotoxicity | KB-3-1 viability, CellTiter-Glo ATP luminescence, 72 h | Potency, µM (series often up to 46.1 µM), hits mostly cytotoxic | 400,000 compounds, 1.4% hits; further: on the % scale 0 is the no-effect control and ±100 the full control effect; nearly all actives have a fitted effect of over 60% in size
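Luminescent ATP read-out (CellTiter-Glo) measures survival of drug-naive KB-3-1 cells after 72 h compound exposure at 37 °C. Titration series was screened from lowest to highest concentration, with DMSO vehicle plates as background controls.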
HT1080-NT tox: kills 2HG-producing HT-1080-NT fibrosarcoma cells; AID 686970; 360,000 compounds, 1.6% hits; HT-1080-NT fibrosarcoma viability, CellTiter-Glo ATP luminescence, 48 h; Potency, µM (highest dose often 46.1 µM), inactives show top-dose activity, negative = less viability, most hits filed as cytotoxic;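 further: NT is the 2HG producing partner of a matched IDH1 knockdown line; 0% = DMSO-treated cells and -100% = media-only wells without cells; nearly all actives have a fitted effect of over 55% in size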
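Viability of the 2HG-overproducing fibrosarcoma line after 48 hours of compound exposure at 37 degrees C was determined by luminescence with CellTiter-Glo, and concentration-effect curves were then fitted and categorized.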
HT1080 IDH1KD tx: toxicity to HT-1080 IDH1 knockdown cells (counter line); Potency, µM (top dose mostly 46.1 µM), without a hit: top-dose activity, negative = toxicity, actives largely listed as cytotoxic; AID 686971; HT-1080 IDH1 knockdown viability, ATP luminescence, 48 h; 360,000 compounds, 2% hits;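 further: 0% = DMSO wells and -100% = cell-free medium wells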
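After a 2 h attachment period, IDH1KD HT-1080 cells took pin-transferred compound for 48 h at 37 °C; ATP-based luminescence after 10 min room-temperature reagent incubation reported viability.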
MCF10A rereplic: induces DNA re-replication in MCF 10a normal breast cells; MCF 10A DNA re-replication, Hoechst nuclear intensity, 48 h; Potency, µM (series often up to 46.1 µM), for the others: at the top dose activity, positive = re-replication, most hits filed as activators; 350,000 compounds, 2.9% hits; AID 624296; further: % of control where 0% means no effect; nearly all actives have a fitted effect of over 50% in size
Numbers without * were called inactive; ! = not confirmed by another sample; [ ] = remark or other dose. The call rests on the fitted dose curve; in most records, active means well fitted curve in the direction sought with a large enough effect; inconclusive means small, poorly fitted or top-dose-only effect, or another doubt; inactive means no such curve, though single readings can be large; an effect the other way counts as inactive or inconclusive. Potency means the concentration at half of the fitted maximal effect.

Screening COc1ccc(/C=C/C(=O)c2ccc([N+](=O)[O-])o2)cc1 returned SW480 rereplic 11.6µM*, KB-V1 MDR tox inconclusive, KB-3-1 tox 18.4µM*, HT1080-NT tox inconclusive, HT1080 IDH1KD tx 18.4µM* and MCF10A rereplic 2.31µM*.
CCCCOc1ccc(CSC2=NCCN2)cc1[N+](=O)[O-] was read as SW480 rereplic inconclusive, KB-V1 MDR tox inconclusive, KB-3-1 tox inconclusive, HT1080-NT tox inconclusive, HT1080 IDH1KD tx -22.3% and MCF10A rereplic 20.6µM*.
`COc1ccc(COc2cc(-c3cccc(OC)c3)nc3ccc(N)cc23)cc1` gave SW480 rereplic 1.46µM*, KB-V1 MDR tox 5.8µM*, KB-3-1 tox inconclusive, HT1080-NT tox 0.82µM*, HT1080 IDH1KD tx 2.06µM* and MCF10A rereplic 0.731µM*.
For O=C(NCC(c1ccco1)N1CCCCC1)c1ccc([N+](=O)[O-])s1 (configuration not stated) the results were SW480 rereplic inconclusive, KB-V1 MDR tox inconclusive, KB-3-1 tox inconclusive, HT1080-NT tox -7.4%, HT1080 IDH1KD tx -4.5% and MCF10A rereplic 12.8%.
`COc1ccc(C2CCCN2CC(O)COc2ccccc2C(C)C)cc1` (configuration not stated) gave SW480 rereplic inconclusive, KB-V1 MDR tox inconclusive, KB-3-1 tox inactive, HT1080-NT tox 20.6µM*, HT1080 IDH1KD tx 20.6µM* and MCF10A rereplic inconclusive.
For COc1ccc(C(=O)N(Cc2ccccc2)Cc2cc3cc4c(cc3[nH]c2=O)OCCO4)cc1 the results were SW480 rereplic inconclusive, KB-V1 MDR tox 11.2µM*, KB-3-1 tox 8.91µM*, HT1080-NT tox inconclusive, HT1080 IDH1KD tx -23.3% and MCF10A rereplic inconclusive.
Screening CCN(CC)c1ccc2c(C)c(-c3ccc(N)cc3)c(=O)oc2c1 returned SW480 rereplic 8.2µM*, KB-V1 MDR tox inactive, KB-3-1 tox inconclusive, HT1080-NT tox -28.4%, HT1080 IDH1KD tx -25.4% and MCF10A rereplic 3.66µM*.
`CCOC(=O)/C=C/C(=O)Nc1ccc(Oc2ccccc2)cc1` gave SW480 rereplic 18.1%, KB-V1 MDR tox inactive, KB-3-1 tox inactive, HT1080-NT tox 7.31µM*, HT1080 IDH1KD tx 16.4µM* and MCF10A rereplic 16.4µM*.
Cc1ccc(C)c(N2CCN(CCCNC(=O)Cn3cccc3C(=O)c3ccccc3C)CC2)c1 was read as SW480 rereplic 9.6%, KB-V1 MDR tox inconclusive, KB-3-1 tox inactive, HT1080-NT tox 23.1µM*, HT1080 IDH1KD tx 23.1µM* and MCF10A rereplic inconclusive.
COC(=O)N/N=C/c1cccc([N+](=O)[O-])c1 was read as SW480 rereplic -1.7%, KB-V1 MDR tox inactive, KB-3-1 tox inactive, HT1080-NT tox 22.5%, HT1080 IDH1KD tx 18.0% and MCF10A rereplic 1.3%.
Screening O=C(COC(=O)[C@@H]1CC(O)CN1S(=O)(=O)c1ccc(Cl)c(Cl)c1)NC(=O)NCc1ccccc1 (some centres not stated) returned SW480 rereplic -3.1%, KB-V1 MDR tox inactive, KB-3-1 tox inactive, HT1080-NT tox -0.6%, HT1080 IDH1KD tx 1.8% and MCF10A rereplic 4.0%.
CC(C)(C)/C(O)=C/c1nc2ccccc2[nH]c1=O was read as SW480 rereplic 5.2%, KB-V1 MDR tox inactive, KB-3-1 tox inactive, HT1080-NT tox 0.8%, HT1080 IDH1KD tx -2.1% and MCF10A rereplic 11.9%.
`CCCCCCCCCCOC(=O)Cn1c(COc2ccc(OC)cc2)[n+](C)c2ccccc21` gave SW480 rereplic inconclusive, KB-V1 MDR tox inactive, KB-3-1 tox 20.6µM*!, HT1080-NT tox 20.6µM*, HT1080 IDH1KD tx 13µM* and MCF10A rereplic 6.51µM*!.
For O=C(N/N=C/c1cc(Cl)cc(Cl)c1O)c1ccncc1 the results were SW480 rereplic inconclusive, KB-V1 MDR tox inconclusive, KB-3-1 tox inconclusive, HT1080-NT tox inconclusive, HT1080 IDH1KD tx 3.66µM* and MCF10A rereplic inconclusive.
`C=CCn1c(SCC(=O)N2CCN(CCO)CC2)nc2sc3c(c2c1=O)CCC3` gave SW480 rereplic -0.2%, KB-V1 MDR tox inconclusive, KB-3-1 tox inactive, HT1080-NT tox -0.8%, HT1080 IDH1KD tx 6.2% and MCF10A rereplic 5.8%.
CC(C)=CCOc1ccc([C@@H]2COc3c(ccc4c3C=CC(C)(C)O4)C2)c(O)c1 was read as SW480 rereplic -11.4%, KB-V1 MDR tox inconclusive, KB-3-1 tox inconclusive, HT1080-NT tox inconclusive, HT1080 IDH1KD tx inconclusive and MCF10A rereplic 20.6µM*.
`CCC1(C)Cc2c(sc3nnn(CC(=O)Nc4ccccc4C)c(=O)c23)CO1` (configuration not stated) gave SW480 rereplic 0.9%, KB-V1 MDR tox 14.6µM*, KB-3-1 tox inactive, HT1080-NT tox -1.3%, HT1080 IDH1KD tx -11.0% and MCF10A rereplic -1.4%.
Screening O=C1C=C(Nc2ccccc2)c2ccccc2C1=O returned SW480 rereplic 2.59µM*, KB-V1 MDR tox inconclusive, KB-3-1 tox 5.8µM*, HT1080-NT tox inconclusive, HT1080 IDH1KD tx 5.17µM* and MCF10A rereplic 5.8µM*.
For COc1ccc2cnnc(SCC(=O)Nc3ccc(C(=O)O)cc3)c2c1OC the results were SW480 rereplic -2.9%, KB-V1 MDR tox inconclusive, KB-3-1 tox inactive, HT1080-NT tox 2.3%, HT1080 IDH1KD tx 7.2% and MCF10A rereplic -1.2%.
`COc1ccc(-c2cc(-c3nnc(COC(=O)C4CC4C)o3)c3ccccc3n2)cc1OC` (configuration not stated) gave SW480 rereplic 16.4µM*, KB-V1 MDR tox inconclusive, KB-3-1 tox inactive, HT1080-NT tox 4.1%, HT1080 IDH1KD tx 10.1% and MCF10A rereplic inconclusive.
For Nc1nc(NCC2CCCO2)nc(Nc2cccc(F)c2)c1[N+](=O)[O-] (configuration not stated) the results were SW480 rereplic -4.4%, KB-V1 MDR tox inactive, KB-3-1 tox inactive, HT1080-NT tox 19.2%, HT1080 IDH1KD tx 6.2% and MCF10A rereplic -3.1%.
`COc1ccc(N2C(=O)Cc3cc(OC)c(OC)cc3C2c2ccc(F)cc2)cc1` (configuration not stated) gave KB-V1 MDR tox inactive and KB-3-1 tox inactive.
Screening CCOc1cccc(C(=O)Nc2ccc(NC(=O)c3cc4ccccc4o3)c(OC)c2)c1 returned SW480 rereplic -1.4%, KB-V1 MDR tox inconclusive, KB-3-1 tox inactive, HT1080-NT tox inconclusive, HT1080 IDH1KD tx -12.0% and MCF10A rereplic inconclusive.
For Cc1ccccc1C(=O)N=c1ccn(-c2nc3ccccc3nc2NS(=O)(=O)c2ccccc2)cc1 the results were SW480 rereplic -9.0%, KB-V1 MDR tox inactive, KB-3-1 tox inactive, HT1080-NT tox 8.6%, HT1080 IDH1KD tx 0.7% and MCF10A rereplic -2.8%.
